Screening results from PubChem BioAssay.
PAX8 inh HTS: inhibitors of PAX8-driven TPO luciferase reporter, primary screen, RMG-I cells, single concentration. SteadyGlo, 24 h. inhibition, % at 12.6 µM. actives 1.2% (n = 360,000). AID 652154, 2013;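 active means mean replicate inhibition at least 60% with every replicate also reaching 60%; inconclusive means only one of the two criteria is met; inactive means mean below 60% and not all replicates reaching 60%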;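 further: luciferase light reporting Pax8 driven TPO promoter activity; plate controls were median of neutral control wells for no effect and mitoxantrone controls for full effect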
EBV LMP1 NFkB: EBV LMP1-driven NF-kappaB luciferase reporter inhibitors, primary screen, cell-based, luminescence, single point. inhibition, % at 12.5 µM. LMP1-induced NF-kappaB luciferase reporter cells. AID 504558, 2011. actives 0.69% (n = 350,000); in the data active means inhibition above about 41%; inconclusive means no clear call, values can overlap the other calls;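 further: 0% = neutral control wells and 100% = reference inhibitor control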
EWS-Fli inh: EWS/Fli-driven NR0B1 reporter inhibitors, primary screen, A673 cells, NR0B1 luciferase, luminescence, MLPCN library; inhibition, % at 12.6 µM; AID 651661, 2012; actives 0.67% (n = 350,000); viability-normalised;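 active means mean inhibition of at least 50% after viability correction, with every replicate also passing that limit; inconclusive means mean reaches 50% but only one of two replicates passes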;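 further: firefly luciferase signal divided by Alamar Blue viability fluorescence both relative to DMSO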
TWEAK Fn14 block: inhibitors of TWEAK-Fn14 signaling, primary screen, luciferase reporter cells, uHTS; TWEAK-stimulated Fn14 reporter cells, luciferase luminescence, 8 h; inhibition, % at 10 µM; actives 2% (n = 360,000); AID 1159606, 2016; in the data active means inhibition above about 50%
LGR2 antag: inhibitors of bursicon-induced LGR2 CRE-luciferase signal, primary screen, cell-based, HEK293, CRE-luciferase reporter, bursicon stimulation; bursicon-stimulated, 4 h; actives 0.35% (n = 380,000); inhibition, % at 9.99 µM; AID 720647, 2013;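 active means drop in luminescence signal, shown as inhibition above about 50% in the replicate tests, limit read from the data, passing the limit was not always enough; inconclusive means probably only some replicates passing the limit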;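 further: agonist challenge used bursicon conditioned medium at about half maximal strength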
TROY signal inh: inhibitors of TROY-driven NF-kB signaling, primary screen, Q293 LMP1-TROYcd cells, NF-kB luciferase, uHTS; Q293 LMP1-TROYcd NF-kB luciferase reporter, 4 h; actives 0.98% (n = 360,000); AID 1347056, 2019; inhibition, % at 10 µM;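 active means compounds whose plate-normalised and pattern-corrected inhibition of the luciferase reporter signal at the single screening dose is 50% or more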
Numbers without * were called inactive; u = inconclusive; x = no result shown. Most compounds without a hit are left out; they make up all but 3.1% or so of the library.

SMILES	PAX8 inh HTS	EBV LMP1 NFkB	EWS-Fli inh	TWEAK Fn14 block	LGR2 antag	TROY signal inh
CC1(C)SC2c3ccccc3C(=O)N2[C@@H]1C(=O)NCCCN1CCOCC1 (stereo partly drawn)	x	71*	x	-20	x	-3
Cc1ccc(S(=O)(=O)N2CC=C(c3c(C)n(C)c4ccccc34)CC2)cc1	20	2	16	43	11	71*
COc1cc(C2C3=C(COC3=O)Oc3cc4c(cc32)OCO4)cc(OC)c1OC (stereo not drawn)	69*	-5	36	3	-27	24
CCCCCCN(C(=O)CCl)c1ccccc1	104*	7	42	32	-23	-5
NC(=S)N/N=C\c1c(OCc2ccccc2Cl)ccc2ccccc12	55	17	41	57*	26	22
O=C1CCc2cc(OCCCCc3nnnn3C3CCCCC3)ccc2N1	15	73*	17	-42	x	15
CCCCOc1cc(NCc2ccccc2)c2ncn(C(C)C)c2c1	19	-38	11	10	68*	12
CCCCCC(=O)NN=C1CCN(Cc2ccccc2)CC1	32	-7	-4	94*	8	-3
C[C@H](CO)N1C[C@H](C)[C@H](CN(C)C(=O)Cc2ccccc2)Oc2cc(C#CC3(O)CCCC3)ccc2S1(=O)=O	x	x	6	x	11	x
COc1ccc(S(=O)(=O)N(C)C[C@@H]2Oc3ncc(-c4ccncc4)cc3C(=O)N([C@H](C)CO)C[C@@H]2C)cc1	x	x	0	x	14	x
CCCN1[C@@H]2c3ccc(-c4cccc(F)c4)c(=O)n3C[C@H]1[C@H](CO)[C@H]2C(=O)N(C)C	x	x	3	x	-6	x
Cc1ccc(S(=O)(=O)Nc2ccc3c(c2)C(=O)N([C@@H](C)CO)C[C@@H](C)[C@@H](CN(C)Cc2ccc(C(=O)O)cc2)OCCCC[C@@H](C)O3)cc1	-4	x	-26	x	18	x
CCOC(=O)C(C(=O)OCC)C(Nc1cccc(Br)c1)c1ccccc1 (stereo not drawn)	39	-7	x	71*	x	18
CC1(C)CC(=O)C(C2C3=C(CC(C)(C)CC3=O)Oc3c(Br)cc(Br)cc32)=C(O)C1 (stereo not drawn)	28	4	15	62*	18	46
C/C=C/c1ccc(C2[C@H]3CNC[C@@H]2N3Cc2ccc(OC)cc2)cc1 (stereo partly drawn)	x	x	1	x	-9	x
Cc1noc(/C=C/c2ccco2)c1S(=O)(=O)N1CCC(C(=O)N(C)Cc2ccccc2)CC1	x	0	x	-7	7	5
CN1c2ccc(Br)cc2[C@H]2[C@H](CCN2C(=O)C2CCOCC2)[C@@H]1CO	-3	x	-3	x	-7	x
O=C(O)c1ccc(N/N=C/c2cc3c(cc2[N+](=O)[O-])OCO3)cc1	-7	8	-4	34	-24	-7
CCc1ccc(NC(=O)c2cnc(N3CCN(c4ccccn4)CC3)c3ccccc23)cc1	32	18	-8	101*	u	60*
CCCCC(=O)NC(c1cccc([N+](=O)[O-])c1)c1ccc2cccnc2c1O (stereo not drawn)	51	50*	28	13	25	13
C[C@@H]1CN([C@@H](C)CO)C(=O)c2cc(C#C[C@@H](C)O)cnc2O[C@@H]1CN(C)C(=O)Nc1ccc(C(F)(F)F)cc1	-1	x	-2	x	-12	x
C[C@H](CO)N1C[C@H](C)[C@H](CN(C)Cc2ccc(C(F)(F)F)cc2)Oc2c(NC(=O)CCCCCC(=O)Nc3ccccc3N)cccc2C1=O	40	x	40	x	12	x
S=C1NC2=C(CCCC2=C2SCCCS2)C(c2ccccc2)N1 (stereo not drawn)	19	-8	-5	-19	25	-6
Cc1ccc(S(=O)(=O)Nc2ccc3c(c2)C(=O)N([C@@H](C)CO)C[C@H](C)[C@H](CN(C)Cc2ccc(C(F)(F)F)cc2)OCCCC[C@@H](C)O3)cc1	102*	x	9	x	14	x
CC(=O)Nc1ccc2c(c1)C(=O)N(C)[C@@H]1CC[C@@H](CC(=O)NCc3ccc(Cl)cc3)O[C@@H]1CO2	15	x	9	x	-13	x
O=C(Nc1ccc2c(c1)CCC2)c1ccc(F)cc1	-130	-33	x	20	29	-48
